Records with an inconclusive call do not appear. Active and inactive are the calls of the source. The call rests on the fitted dose curve; in most records, active means well fitted inhibition curve with a large enough effect; inconclusive means small, poorly fitted or top-dose-only effect; inactive means flat fitted curve, though single readings scatter.
Key:
[1] = qHTS profiling for inhibitors of Plasmodium falciparum proliferation (AID 504749); further: nearly all actives have a fitted effect of over 60% in size;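 on activity, negative = inhibition: 0% = DMSO vehicle and full inhibition = artemisinin control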; details: P. falciparum in erythrocytes, SYBR Green DNA, 72 h
Summary of the method: (§1)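 In a 72 h erythrocytic culture (37 C, humidified, 5% CO2) at 2.5% hematocrit and 0.3% starting parasitemia, compounds were tested; SYBR Green I in detergent lysis buffer stained parasite DNA overnight.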

[2] = tested on: 3D7; test: as above; details: P. falciparum in erythrocytes, SYBR Green DNA, 72 h; series mostly up to 28.7 µM
Summary of the method: as §1

[3] = tested on: AA1029; test: as above; details: P. falciparum in erythrocytes, SYBR Green DNA, 72 h; series mostly up to 28.7 µM
Summary of the method: as §1

[4] = tested on: AS120; test: as above; details: P. falciparum in erythrocytes, SYBR Green DNA, 72 h; series mostly up to 28.7 µM
Summary of the method: as §1

[5] = tested on: ATS189; test: as above; details: P. falciparum in erythrocytes, SYBR Green DNA, 72 h; series mostly up to 28.7 µM
Summary of the method: as §1

[6] = tested on: ATS95; test: as above; details: P. falciparum in erythrocytes, SYBR Green DNA, 72 h; series mostly up to 28.7 µM
Summary of the method: as §1

[7] = tested on: C2A; test: as above; details: P. falciparum in erythrocytes, SYBR Green DNA, 72 h; series mostly up to 28.7 µM
Summary of the method: as §1

[8] = tested on: CP185; test: as above; details: P. falciparum in erythrocytes, SYBR Green DNA, 72 h; series mostly up to 28.7 µM
Summary of the method: as §1

[9] = tested on: CP191; test: as above; details: P. falciparum in erythrocytes, SYBR Green DNA, 72 h; series mostly up to 28.7 µM
Summary of the method: as §1

[10] = tested on: CP192; test: as above; details: P. falciparum in erythrocytes, SYBR Green DNA, 72 h; series mostly up to 28.7 µM
Summary of the method: as §1

[11] = tested on: CP194; test: as above; details: P. falciparum in erythrocytes, SYBR Green DNA, 72 h; series mostly up to 28.7 µM
Summary of the method: as §1

[12] = tested on: CP201; test: as above; details: P. falciparum in erythrocytes, SYBR Green DNA, 72 h; series mostly up to 28.7 µM
Summary of the method: as §1

[13] = tested on: CP203; test: as above; details: P. falciparum in erythrocytes, SYBR Green DNA, 72 h; series mostly up to 28.7 µM
Summary of the method: as §1

[14] = tested on: CP211; test: as above; details: P. falciparum in erythrocytes, SYBR Green DNA, 72 h; series mostly up to 28.7 µM
Summary of the method: as §1

[15] = tested on: CP215; test: as above; details: P. falciparum in erythrocytes, SYBR Green DNA, 72 h; series mostly up to 28.7 µM
Summary of the method: as §1

[16] = tested on: CP217; test: as above; details: P. falciparum in erythrocytes, SYBR Green DNA, 72 h; series mostly up to 28.7 µM
Summary of the method: as §1

[17] = tested on: 7G8; test: as above; details: P. falciparum in erythrocytes, SYBR Green DNA, 72 h; series mostly up to 28.7 µM
Summary of the method: as §1

[18] = at 28.7 µM (top of the series), parasite line A
[19] = at 28.7 µM (top of the series), parasite line B
Potency means the concentration at half of the fitted maximal effect.

NCCNc1cccc2ccccc12
inactive: activity, negative = inhibition [1, 18] -9.01% | activity, negative = inhibition [1, 19] 2.1% | Potency [2] | Potency [3] | Potency [4] | Potency [5] | Potency [6] | Potency [7] | Potency [8] | Potency [9] | Potency [10] | Potency [11] | Potency [12] | Potency [13] | Potency [14] | Potency [15] | Potency [16]

COc1ccc(CN(CCN(C)C)c2ncccn2)cc1
inactive: activity, negative = inhibition [1, 18] 12.9% | activity, negative = inhibition [1, 19] 5.48% | Potency [2] | Potency [3] | Potency [4] | Potency [5] | Potency [6] | Potency [7] | Potency [8] | Potency [9] | Potency [10] | Potency [11] | Potency [12] | Potency [14] | Potency [15] | Potency [16]

Cc1cc(-c2ccccc2)nnc1NCCN1CCOCC1
inactive: activity, negative = inhibition [1, 18] 6.44% | activity, negative = inhibition [1, 19] 8.72% | Potency [2] | Potency [3] | Potency [4] | Potency [5] | Potency [6] | Potency [7] | Potency [8] | Potency [9] | Potency [10] | Potency [11] | Potency [12] | Potency [14] | Potency [15] | Potency [16]

NC(=O)n1c(O)c(C(=O)c2cccs2)c2cc(Cl)ccc21
inactive: activity, negative = inhibition [1, 18] 5.54% | activity, negative = inhibition [1, 19] -6.01% | Potency [2] | Potency [3] | Potency [4] | Potency [5] | Potency [6] | Potency [7] | Potency [8] | Potency [9] | Potency [10] | Potency [11] | Potency [12] | Potency [14] | Potency [15] | Potency [16]

C=C[C@@]1(C)CC(=O)[C@]2(O)[C@@]3(C)[C@@H](O)CCC(C)(C)[C@@H]3[C@H](O)[C@H](OC(C)=O)[C@@]2(C)O1
inactive: activity, negative = inhibition [1, 18] -7.28% | activity, negative = inhibition [1, 19] 2.74% | Potency [2] | Potency [3] | Potency [4] | Potency [5] | Potency [6] | Potency [7] | Potency [8] | Potency [9] | Potency [10] | Potency [11] | Potency [12] | Potency [13] | Potency [14] | Potency [15] | Potency [16]

O=C1C(O)=C(O)C(=O)C(O)=C1O
inactive: activity, negative = inhibition [1, 18] 5.3% | activity, negative = inhibition [1, 19] 12.3% | Potency [3] | Potency [4] | Potency [5] | Potency [6] | Potency [7] | Potency [8] | Potency [9] | Potency [10] | Potency [11] | Potency [12] | Potency [13] | Potency [14] | Potency [15] | Potency [16]

CN(C)CCN1C(=O)c2ccccc2N(C)c2ccccc21
inactive: activity, negative = inhibition [1, 18] -2.77% | activity, negative = inhibition [1, 19] 8.88% | Potency [2] | Potency [7] | Potency [15]

CNCCCCOc1ccccc1Cc1ccccc1
active: Potency [17] 6.31 µM | Potency [3] 5.01 µM
inactive: activity, negative = inhibition [1, 18] -10.8% | activity, negative = inhibition [1, 19] -10.9% | Potency [2] | Potency [10]

CCOCCn1c(N2CCCN(C)CC2)nc2ccccc21
inactive: activity, negative = inhibition [1, 18] 7.9% | activity, negative = inhibition [1, 19] 8.28% | Potency [2] | Potency [4] | Potency [6] | Potency [7] | Potency [8] | Potency [9] | Potency [10] | Potency [12] | Potency [14] | Potency [15] | Potency [16]

COc1cc([C@H]2Oc3cc([C@H]4Oc5cc(O)cc(O)c5C(=O)[C@@H]4O)ccc3O[C@@H]2CO)ccc1O
inactive: activity, negative = inhibition [1, 18] -10.1% | activity, negative = inhibition [1, 19] -14.4% | Potency [2] | Potency [3] | Potency [5] | Potency [6] | Potency [7] | Potency [8] | Potency [9] | Potency [10] | Potency [12] | Potency [13] | Potency [14] | Potency [15] | Potency [16]
active: Potency [17] 11.2 µM

N/C(=N\N=C\c1ccc(Cl)cc1)N/N=C/c1ccc(Cl)cc1
active: Potency ([1]; parasite line A) 3.16 µM | Potency ([1]; parasite line B) 5.01 µM | Potency [2] 3.98 µM | Potency [17] 2.82 µM | Potency [4] 5.01 µM | Potency [6] 8.91 µM | Potency [7] 8.91 µM | Potency [9] 3.16 µM | Potency [16] 8.91 µM
inactive: Potency [10] | Potency [11] | Potency [12] | Potency [13] | Potency [14] | Potency [15]

CCCCc1cc2ccccc2c(OCCN(C)C)n1
inactive: activity, negative = inhibition ([1]; at 12.8 µM (top of the series), parasite line A) 8.06% | activity, negative = inhibition ([1]; at 12.8 µM (top of the series), parasite line B) 4.66% | Potency [2] | Potency [3] | Potency [4] | Potency [5] | Potency [6] | Potency [7] | Potency [8] | Potency [9] | Potency [10] | Potency [11] | Potency [12] | Potency [13] | Potency [14] | Potency [16]

CCCCCN=C(N)N/N=C/c1c[nH]c2ccc(OC)cc12
active: Potency ([1]; parasite line A) 8.91 µM | Potency ([1]; parasite line B) 12.6 µM | Potency [2] 8.91 µM | Potency [17] 1 µM | Potency [4] 10 µM | Potency [5] 5.01 µM | Potency [9] 7.94 µM
inactive: Potency [10]

CC(=O)OCC(=O)[C@H]1CC[C@H]2[C@@H]3CCC4=CC(=O)CC[C@]4(C)[C@H]3CC[C@]12C
inactive: activity, negative = inhibition [1, 18] -11.3% | activity, negative = inhibition [1, 19] -3.83% | Potency [2] | Potency [3] | Potency [5] | Potency [7] | Potency [8] | Potency [9] | Potency [10] | Potency [11] | Potency [12] | Potency [14] | Potency [16]

NC(=O)C1(N2CCCCC2)CCN(CCCC(=O)c2ccc(F)cc2)CC1
inactive: activity, negative = inhibition [1, 18] 3.28% | activity, negative = inhibition [1, 19] 10.8% | Potency [2] | Potency [3] | Potency [4] | Potency [5] | Potency [6] | Potency [7] | Potency [8] | Potency [9] | Potency [10] | Potency [12] | Potency [13] | Potency [14] | Potency [15] | Potency [16]

Source: PubChem BioAssay (NCATS)
